Measured values from ChEMBL document CHEMBL1857833, “Screening and optimization of specific chemical series against human African Trypanosomiasis (HAT)”.
Where “and” joins values, the source holds several entries; their conditions need not be identical. Equal values may be shown once. The campaign covered roughly 4,400 compounds. About 390 (8.9%) showed an effect of 50% or more. Many of the other results were omitted from the sample, so strong results are more common in it than they were.

test system: Trypanosoma brucei; test: DNDI: Inhibition of Human African Trypanosomiasis, SBRI 427, in vitro at 2 ug.mL-1; assay type: functional

Row | Structure (SMILES) | % inhibition
1 | Cc1ccccc1-c1nc(CN2CCN(c3cccc(C(F)(F)F)c3)CC2)co1 | 14%
2 | c1ccc2c(-c3nc(CNCCN4CCCCC4)co3)cccc2c1 | 14%
3 | CC(C)c1ccc(Oc2ncccc2/C(=N/O)NCc2c(F)cccc2F)cc1 | 100%
4 | CCc1ccc(Oc2ccc(/C(=N/O)N3CCCCC3)cn2)cc1 | 68%
5 | Brc1ccc(-c2nc(CNC3CCN(Cc4ccccc4)C3)co2)cc1 (stereo not given) | 2%
6 | COc1ccc(-c2nc(CNCc3ccc(C(C)(C)C)cc3)co2)cc1 | 4%
7 | Cc1cc(C)n(/C(=N\O)c2ccnc(Oc3cccc4c3CCCC4)c2)n1 | 57%
8 | CC1CCCC(C)N1/C(=N\O)c1ccnc(Oc2ccc(F)c(Cl)c2)c1 (stereo not given) | 9%
9 | O/N=C(\NCc1c(F)cccc1F)c1cccnc1OCc1ccccc1 | 23%
10 | CCOC(=O)C1CCN(Cc2coc(-c3cccc(OC)c3)n2)CC1 | 37%
11 | COc1cc(C)ccc1Oc1nc(C)ccc1/C(=N/O)NCC(C)(C)C | 99%
12 | CSc1ccccc1Oc1ncccc1/C(=N/O)NCc1c(F)cccc1F | 58%
13 | Oc1ccc(-c2nc(CNCc3ccccc3)co2)cc1 | 1%
14 | FC(F)(F)c1ccc(-c2nc(CN3CCN(c4ncccn4)CC3)co2)cc1 | 4%
15 | CCN(CC)c1cccc(Oc2ncccc2/C(=N/O)N2CCCC2)c1 | -7%
16 | CCOc1ccccc1Oc1ncccc1/C(=N/O)NCCOC | 13%
17 | COc1cccc(CN/C(=N\O)c2ccnc(Oc3cccc4cccnc34)c2)c1 | 35%
18 | CC1CC(C)CN(Cc2coc(-c3ccc(Br)cc3)n2)C1 (stereo not given) | -5%
19 | COc1cc(C)ccc1Oc1nc(C)ccc1/C(=N/O)NC(C)C | 29%
20 | COc1ccc(Oc2nc(C)ccc2/C(=N/O)NC2CCC(C)CC2)cc1 (stereo not given) | 47%
21 | Clc1ccccc1-c1nc(CN2CCN(C/C=C/c3ccccc3)CC2)co1 | -22%
22 | O/N=C(/c1ccc(Oc2ccc(Cl)cc2)nc1)N1CCCCCC1 | -7%
23 | CCOc1ccccc1CN/C(=N\O)c1ccc(C)nc1Oc1ccc(F)cc1 | 20%
24 | Cc1ccc(N2CCN(Cc3coc(-c4ccccc4F)n3)CC2)c(C)c1 | -17%
25 | O/N=C(\NCCN1CCOCC1)c1ccc(Oc2cc(Cl)ccc2Cl)nc1 | 34%

Row | Structure (SMILES) | % inhibition
26 | Cc1ccc(/C(=N/O)NC2CCCCC2)c(OCc2cccc(F)c2)n1 | -9%
27 | O/N=C(\NC1CCCC1)c1ccnc(Oc2cccc(F)c2)c1 | 82%
28 | Cc1ccc(/C(=N/O)NCC2CCCO2)c(Oc2ccc(F)c(Cl)c2)n1 (stereo not given) | 42%
29 | Cc1ccc(Oc2cc(/C(=N/O)N3CCCCCC3)ccn2)c(C)c1 | 98%
30 | CCOc1ccccc1CN/C(=N\O)c1cccnc1Oc1c(F)cccc1F | 41%
31 | Cc1ccc2cccc(Oc3cc(/C(=N/O)NC4CCC(C)CC4)ccn3)c2n1 (stereo not given) | 94%
32 | Cc1ccc(/C(=N/O)N2C(C)CCCC2C)c(Oc2ccc(F)cc2)n1 (stereo not given) | 28%
33 | Cc1ccc(Oc2nc(C)ccc2/C(=N/O)NC2CCCCC2)c(C)c1 | 100%
34 | N#CCCN(Cc1coc(-c2cccc(F)c2)n1)CC1CCCO1 (stereo not given) | -9%
35 | Oc1ccc(-c2nc(CNC3CCN(Cc4ccccc4)C3)co2)cc1 (stereo not given) | 33%
36 | CSc1ccc(Oc2ccc(/C(=N/O)NC3CCC(C)CC3)cn2)cc1 (stereo not given) | 81%
37 | Cc1ccc(-c2nc(CNCc3ccccc3)co2)cc1 | -10%
38 | Cc1ccc(Oc2ncccc2/C(=N/O)NC(C)C)c2c1CCC2 | 8%
39 | COc1ccc(Oc2ncccc2/C(=N/O)Nc2ccccc2)cc1 | -9%
40 | Cc1cc(C)cc(Oc2ccc(/C(=N/O)N3C(C)CCC3C)cn2)c1 (stereo not given) | 6%
41 | C#CC(CC)(CC)NCc1coc(-c2cccs2)n1 | -2%
42 | COc1ccc(-c2nc(CN3CCc4ccccc4C3)co2)cc1 | -8%
43 | COc1ccc(-c2nc(CN3CCCCC3)co2)cc1 | 4%
44 | Cc1ccc(/C(=N/O)NCC2CC2)c(Oc2ccc(F)cc2)n1 | 33%
45 | COCCN/C(=N\O)c1cccnc1Oc1ccc(OC)cc1 | 8%
46 | Cc1ccc(/C(=N/O)NCC(C)C)c(Oc2cccc(F)c2)n1 | 79%
47 | Cc1ccc(-c2nc(CNC[C@@H]3CCCO3)co2)cc1 | 12%
48 | Cc1ccc(/C(=N/O)N2CCCCC2)c(Oc2cc(Cl)ccc2Cl)n1 | 33%
49 | COc1ccc(-c2nc(CN3CCC(C)CC3)co2)cc1 | 12%
50 | O/N=C(/c1ccc(Oc2cccc3c2CCCC3)nc1)N1CCOCC1 | 15%

Row | Structure (SMILES) | % inhibition
51 | COCC(C)N/C(=N\O)c1cccnc1Oc1ccc(C(C)C)cc1 (stereo not given) | 99%
52 | CCC1CCCCN1Cc1coc(-c2ccccc2Cl)n1 (stereo not given) | -10%
53 | Cc1ccc(-c2nc(Cn3cc(C)nc3C)co2)cc1 | 18%
54 | CCOc1ccc(Oc2nc(C)ccc2/C(=N/O)N2CC(C)CC(C)C2)cc1 (stereo not given) | 8%
55 | O/N=C(\NCc1ccncc1)c1ccnc(Oc2ccc(F)c(F)c2)c1 | 8%
56 | c1ccc(-c2nccn2Cc2coc(-c3cccc4ccccc34)n2)cc1 | -1%
57 | COc1ccc(CN/C(=N\O)c2ccc(C)nc2Oc2cccc3c2CCCC3)cc1 | 1%
58 | CCOc1ccc(Oc2cc(/C(=N/O)NC3CC(C)CC(C)(C)C3)ccn2)cc1 (stereo not given) | 29%
59 | CC(NCc1coc(-c2ccccc2Br)n1)C1CCCCC1 (stereo not given) | -30% and -35%
60 | C[C@@H]1C(NCc2coc(-c3ccccc3Br)n2)C[C@H]2C[C@@H]1C2(C)C (stereo not given in full) | 100%
61 | Cc1ccc(/C(=N/O)NCC2CC2)c(Oc2ccc3ccccc3c2)n1 | 17%
62 | O/N=C(\NC1CCCC1)c1ccc(Oc2ccc(Cl)cc2)nc1 | 98%
63 | Clc1ccccc1-c1nc(CNC2CCN(Cc3ccccc3)CC2)co1 | 20%
64 | CCN(/C(=N\O)c1ccnc(Oc2ccc(F)c(F)c2)c1)C(C)C | 43%
65 | Fc1ccc(-c2nc(CNC3CCCCC3)co2)cc1 | 8%
66 | COc1ccc(Oc2ncccc2/C(=N/O)NCc2cccc(OC)c2)cc1 | -6%
67 | Cc1ccccc1-c1nc(CN(C)C2CCCCC2)co1 | 10%
68 | CC(C)COc1ncccc1/C(=N/O)Nc1ccc(C(C)C)cc1 | 2%
69 | Cc1ccc(/C(=N/O)NC2CC(C)CC(C)(C)C2)c(Oc2ccc(F)c(F)c2)n1 (stereo not given) | 11%
70 | COc1ccc(-c2nc(CN3CCN(C(=O)C4CCCO4)CC3)co2)cc1 (stereo not given) | 9%
71 | c1csc(-c2nc(CNCC3CCCO3)co2)c1 (stereo not given) | 2%
72 | COc1cc(CNCc2coc(-c3ccc(O)cc3)n2)cc(OC)c1 | 8%
73 | CCCCN(Cc1coc(-c2ccccc2Cl)n1)c1ccccc1 | 10%
74 | Cc1ccc(/C(=N/O)NCc2cc(F)cc(F)c2)c(OCc2cccc(F)c2)n1 | -12%
75 | COc1ccc(Oc2cc(/C(=N/O)NCc3ccncc3)ccn2)cc1 | 9%
